Source: PubChem BioAssay (NCI)
The panel holds about 83,000 compounds, 20% with a hit somewhere; the sample as a whole holds those more often.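 A percent growth of 40 corresponds to 60% growth inhibition; 0 means no net growth; -100 means all cells died. Active threshold: below 10.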 A number with no mark means an inactive call. The source made the active and inactive calls.

Experiments:
Assay in all cases: NCI-60 one-dose screen, 48 h (100 = growth as untreated, 0 = no growth, -100 = all killed)
Settings in all cases: 10 µM unless noted
DU-145 prostate = system: DU-145 prostate
K-562 leukemia = system: K-562 leukemia
MALME-3M melanoma = system: MALME-3M melanoma
MDA-MB-231 breast = system: MDA-MB-231 breast
RXF 393 renal = system: RXF 393 renal
SF-268 CNS = system: SF-268 CNS
SF-295 CNS = system: SF-295 CNS
SF-539 CNS = system: SF-539 CNS
UACC-257 melanoma = system: UACC-257 melanoma
M14 melanoma = system: M14 melanoma
HCT-15 colon = system: HCT-15 colon
HT29 colon = system: HT29 colon
SNB-75 CNS = system: SNB-75 CNS
SNB-19 CNS = system: SNB-19 CNS
U251 CNS = system: U251 CNS
PC-3 prostate = system: PC-3 prostate
SK-MEL-5 melanoma = system: SK-MEL-5 melanoma
UACC-62 melanoma = system: UACC-62 melanoma
LOX IMVI melanoma = system: LOX IMVI melanoma
SK-MEL-28 melanoma = system: SK-MEL-28 melanoma

Compound	growth (DU-145 prostate)	growth (K-562 leukemia)	growth (MALME-3M melanoma)	growth (MDA-MB-231 breast)	growth (RXF 393 renal)	growth (SF-268 CNS)	growth (SF-295 CNS)	growth (SF-539 CNS)	growth (UACC-257 melanoma)	growth (M14 melanoma)	growth (HCT-15 colon)	growth (HT29 colon)	growth (SNB-75 CNS)	growth (SNB-19 CNS)	growth (U251 CNS)	growth (PC-3 prostate)	growth (SK-MEL-5 melanoma)	growth (UACC-62 melanoma)	growth (LOX IMVI melanoma)	growth (SK-MEL-28 melanoma)
COc1ccc2[nH]cc(/C=N/Nc3nc4ccccc4s3)c2c1	60.3%	24.3%	98.4%	67.2%	60.8%	55.9%	58.5%	70.5%	81.9%	52%	22.9%	59.9%	66.5%	80%	55.7%	33.2%	83.7%	73.1%	30.7%	83.1%
CC1(C)CC[C@]2(C(=O)O)CC[C@]3(C)C(=CC[C@@H]4[C@@]5(C)CC/C(=N\OCCC#N)C(C)(C)[C@@H]5CC[C@]43C)[C@@H]2C1	91.8%	109%	117%	93%	66.6%	84.6%	102%	99.2%	108%	98.2%	106%	109%	53.4%	104%	107%	99.2%	98.4%	92.6%	91.8%	106%
COc1ccc(S(=O)(=O)NCCCNc2nccc(-c3cn(C(C)(C)C)nc3-c3ccc(Cl)c(OC)c3)n2)cc1	72.3%	59.7%	92.7%	43.8%	-0.734% (active)	57.9%	91.2%	89.8%	104%	92.8%	78.5%	81%	50.5%	96.3%	98.9%	58.3%	85.8%	61.2%	72.7%	98.9%
C[C@H]1c2[nH]c3ccccc3c2C[C@H]2C(=O)N(CCCCCCC(=O)NO)CC(=O)N21	95.2%	57.3%	41.4%	78.5%	93%	90.1%	93.6%	73.2%	63%	91.4%	99.3%	86.8%	82.1%	84.8%	85.2%	77.7%	83%	69.6%	-8.74% (active)	78.9%
COc1ccc(/C=N/NC2=NC3C(S2)N(C)C(=O)N3C)cc1 (stereo not given)	25.2%	9.56% (active)	39%	44.9%	-19.3% (active)	47.6%	10.6%	2.22% (active)	79.8%	32.5%	28.4%	8.29% (active)	8.09% (active)	34.6%	27.2%	32.1%	31.1%	38.3%	32.7%	53.5%
COc1cc(OC)cc(C(=O)Nc2cccc(C#Cc3cccc4[nH]nc(N)c34)c2)c1	28.6%	8.84% (active)	40.5%	19.1%	-19.4% (active)	33%	27.5%	-63.9% (active)	53.4%	-2.56% (active)	31.1%	7.34% (active)	-18.6% (active)	57.2%	22.5%	31.9%	-32.6% (active)	23.1%	31.9%	50.3%
CC1(C)CC[C@]2(C(=O)N3CCOCC3)CC[C@]3(C)C(=CC[C@@H]4[C@@]5(C)C/C(=C/c6ccco6)C(=O)C(C)(C)[C@@H]5CC[C@]43C)[C@@H]2C1	73.2%	64.2%	97.4%	85.5%	-3.24% (active)	63.1%	95.3%	86.5%	94.5%	101%	81.5%	82.7%	28.6%	100%	101%	60.3%	94.2%	80.3%	63.9%	91.6%
CC(C)(C)n1cc(-c2ccnc(NCCCNS(=O)(=O)c3cccc(F)c3)n2)c(-c2ccc(Cl)c(O)c2)n1	94.4%	59%	94%	103%	105%	95.9%	108%	104%	114%	94.9%	89.6%	94.8%	110%	103%	106%	67.5%	95.5%	89.5%	96.4%	95.4%
COc1cc(-c2ccc3ncnc(NCc4ccccc4)c3c2)cnc1OC	24.3%	85.2%	94.9%	41.5%	-18.3% (active)	46.5%	55.1%	48.7%	75.7%	86.2%	68.2%	64.5%	-17.8% (active)	74.4%	81.7%	31.7%	70.8%	47.1%	41.2%	63.2%
CC(=O)c1ccc(Nc2nc(SCC(C)C)nc(-c3ccccc3)c2C#N)cc1	107%	95.4%	94.9%	73.5%	-1.29% (active)	72%	17%	63.9%	105%	103%	95.3%	106%	93.3%	38.5%	32.4%	104%	99.7%	75.3%	86.9%	101%
N#Cc1c(-c2cccs2)cc(-c2cnccn2)nc1SCC(=O)c1ccc(F)cc1	79.5%	87.2%	101%	68.7%	62.2%	84.7%	93.6%	76.9%	109%	116%	100%	105%	58.5%	97.7%	104%	87.2%	96.4%	81.1%	85.4%	100%
C[C@@H](Nc1ncnc2ccc(-c3cnc(Cl)c(NS(C)(=O)=O)c3)cc12)c1ccccc1	34.1%	73.9%	59.2%	49%	-17.5% (active)	42.5%	46%	44.5%	60.9%	69.1%	66%	64.6%	-14.7% (active)	64%	67.9%	41.5%	66.3%	35.6%	40.2%	50.4%
COc1cc(-c2nn(C(C)(C)C)cc2-c2ccnc(NCCCNS(=O)(=O)c3ccc(F)cc3)n2)ccc1Cl	74.1%	40.2%	86.1%	60.1%	8.65% (active)	58%	80.5%	91.2%	93.3%	93.3%	59.7%	73.2%	48.1%	92.9%	89.3%	51.5%	85%	72.2%	74.8%	89.8%
COc1cccc2c1CN(C(=O)c1ccc(O)c(C(=O)N3Cc4ccc(OCCC[P+](c5ccccc5)(c5ccccc5)c5ccccc5)cc4C3)c1)C2	89.1%	22.6%	70.8%	86.9%	104%	80.5%	76.3%	64.4%	44.8%	89.3%	102%	100%	80.9%	28.3%	53.6%	71.7%	35.7%	44.4%	42.7%	63.2%
COc1ccc(C(=O)Nc2ncc(Cc3ccccc3Cl)s2)cc1	18.2%	7.56% (active)	57.1%	24.9%	-2.13% (active)	43.3%	7.7% (active)	2.11% (active)	67%	15.5%	9.87% (active)	-16.6% (active)	28.8%	23.7%	14.6%	29.7%	2.6% (active)	35.7%	1.15% (active)	64%
